# Only a selection was taken, and the strongest signals are over-represented in it overall.
# Legend:
# Assay in all cases: glycan array binding signal (z-score within array); higher = stronger binding
# [1] = test system: Gal(b1-4)GlcNAc(b1-6)GalNAc; conditions: glycan notation: IUPAC condensed, linker removed; mutation: D138V, E140I
# In short: (§1)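 The binding signal is a Z-score computed within each array and averaged over linkers. Arrays of the same protein sequence at different concentrations or buffers were also averaged together. Data originate from 3228 arrays in the Consortium for Functional Glycomics database, kept only where the protein sequence was available.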
# [2] = test system: Gal(b1-4)GlcNAc(b1-6)[Gal(b1-3)]GalNAc; conditions: glycan notation: IUPAC condensed, linker removed
# In short: as §1
# Gal(b1-6)Gal = conditions: glycan notation: IUPAC condensed, linker removed
# In short: as §1
# Gal3S(b1-3)GalNAc = conditions: glycan notation: IUPAC condensed, linker removed
# In short: as §1
# Gal(b1-4)GlcNAc = conditions: glycan notation: IUPAC condensed, linker removed
# In short: as §1
# Gal3S(b1-4)GlcNAc6S = conditions: glycan notation: IUPAC condensed, linker removed
# In short: as §1
# Gal3S(b1-4)GlcNAc = conditions: glycan notation: IUPAC condensed, linker removed
# In short: as §1
# Gal(b1-4)Glc = conditions: glycan notation: IUPAC condensed, linker removed
# In short: as §1
# Gal3S(b1-3)GlcNAc = conditions: glycan notation: IUPAC condensed, linker removed
# In short: as §1
# [3] = test system: Gal3S(b1-3)[Fuc(a1-4)]GlcNAc; conditions: glycan notation: IUPAC condensed, linker removed
# In short: as §1
# Chain of CHI3L1 (Homo sapiens), P36222 (P36222 whole entry): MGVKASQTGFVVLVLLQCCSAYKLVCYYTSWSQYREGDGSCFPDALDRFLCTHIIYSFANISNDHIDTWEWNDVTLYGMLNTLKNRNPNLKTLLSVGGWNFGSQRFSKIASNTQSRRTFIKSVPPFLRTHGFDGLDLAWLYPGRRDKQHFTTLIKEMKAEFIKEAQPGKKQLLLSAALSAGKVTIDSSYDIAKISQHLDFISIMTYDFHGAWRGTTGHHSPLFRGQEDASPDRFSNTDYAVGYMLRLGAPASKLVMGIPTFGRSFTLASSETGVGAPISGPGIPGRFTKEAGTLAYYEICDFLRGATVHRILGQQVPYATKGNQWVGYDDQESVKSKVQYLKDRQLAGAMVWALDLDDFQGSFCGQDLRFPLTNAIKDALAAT
# Chain of Regenerating Gene IV (Homo sapiens), Q9BYZ8 (Q9BYZ8 whole entry, looked up): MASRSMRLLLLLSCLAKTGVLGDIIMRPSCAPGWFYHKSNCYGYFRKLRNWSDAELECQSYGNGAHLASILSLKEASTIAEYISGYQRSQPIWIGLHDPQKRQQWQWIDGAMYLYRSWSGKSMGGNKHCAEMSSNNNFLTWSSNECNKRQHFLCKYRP
# Chain of SRLC (Mus musculus), Q8VIF6 (Q8VIF6 other isoform, or with tags, fused parts or gaps): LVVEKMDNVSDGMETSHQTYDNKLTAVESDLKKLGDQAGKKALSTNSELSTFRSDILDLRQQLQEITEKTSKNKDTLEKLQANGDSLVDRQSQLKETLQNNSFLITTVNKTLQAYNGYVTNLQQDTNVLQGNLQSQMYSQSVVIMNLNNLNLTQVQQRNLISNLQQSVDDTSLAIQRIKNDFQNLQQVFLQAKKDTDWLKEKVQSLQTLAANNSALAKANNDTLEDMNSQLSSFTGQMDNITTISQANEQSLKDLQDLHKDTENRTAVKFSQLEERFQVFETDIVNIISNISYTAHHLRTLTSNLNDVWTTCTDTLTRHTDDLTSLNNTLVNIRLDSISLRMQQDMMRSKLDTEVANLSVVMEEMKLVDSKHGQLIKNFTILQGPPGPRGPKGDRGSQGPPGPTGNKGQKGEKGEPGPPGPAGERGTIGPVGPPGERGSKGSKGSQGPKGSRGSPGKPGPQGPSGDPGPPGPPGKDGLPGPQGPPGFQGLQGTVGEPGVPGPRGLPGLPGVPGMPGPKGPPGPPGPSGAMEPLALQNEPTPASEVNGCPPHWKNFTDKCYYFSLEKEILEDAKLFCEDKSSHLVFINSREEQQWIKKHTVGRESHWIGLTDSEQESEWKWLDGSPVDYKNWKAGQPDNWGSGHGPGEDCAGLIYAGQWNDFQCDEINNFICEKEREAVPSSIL
# Chain of CHT (Homo sapiens) (chain, as listed by the source): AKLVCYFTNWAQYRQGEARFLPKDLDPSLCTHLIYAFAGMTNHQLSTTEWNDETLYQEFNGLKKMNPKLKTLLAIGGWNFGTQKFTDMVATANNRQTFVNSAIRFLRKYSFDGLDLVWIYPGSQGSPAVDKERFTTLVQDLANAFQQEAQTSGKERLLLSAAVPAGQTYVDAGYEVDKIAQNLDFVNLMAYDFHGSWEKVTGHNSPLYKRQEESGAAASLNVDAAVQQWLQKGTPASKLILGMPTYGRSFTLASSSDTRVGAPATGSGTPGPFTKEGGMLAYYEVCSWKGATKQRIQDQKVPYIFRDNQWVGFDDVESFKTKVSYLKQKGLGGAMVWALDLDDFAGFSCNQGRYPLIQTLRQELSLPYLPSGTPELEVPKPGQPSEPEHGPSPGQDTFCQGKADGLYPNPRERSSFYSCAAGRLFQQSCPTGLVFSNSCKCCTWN
# Chain of Avaren (Actinomycete K97) (chain, as listed by the source): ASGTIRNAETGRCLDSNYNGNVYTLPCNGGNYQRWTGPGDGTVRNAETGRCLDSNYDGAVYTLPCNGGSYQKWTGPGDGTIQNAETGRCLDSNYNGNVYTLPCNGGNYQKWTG
# Chain of Neurocan (Homo sapiens), O14594 (O14594 other isoform, or with tags, fused parts or gaps): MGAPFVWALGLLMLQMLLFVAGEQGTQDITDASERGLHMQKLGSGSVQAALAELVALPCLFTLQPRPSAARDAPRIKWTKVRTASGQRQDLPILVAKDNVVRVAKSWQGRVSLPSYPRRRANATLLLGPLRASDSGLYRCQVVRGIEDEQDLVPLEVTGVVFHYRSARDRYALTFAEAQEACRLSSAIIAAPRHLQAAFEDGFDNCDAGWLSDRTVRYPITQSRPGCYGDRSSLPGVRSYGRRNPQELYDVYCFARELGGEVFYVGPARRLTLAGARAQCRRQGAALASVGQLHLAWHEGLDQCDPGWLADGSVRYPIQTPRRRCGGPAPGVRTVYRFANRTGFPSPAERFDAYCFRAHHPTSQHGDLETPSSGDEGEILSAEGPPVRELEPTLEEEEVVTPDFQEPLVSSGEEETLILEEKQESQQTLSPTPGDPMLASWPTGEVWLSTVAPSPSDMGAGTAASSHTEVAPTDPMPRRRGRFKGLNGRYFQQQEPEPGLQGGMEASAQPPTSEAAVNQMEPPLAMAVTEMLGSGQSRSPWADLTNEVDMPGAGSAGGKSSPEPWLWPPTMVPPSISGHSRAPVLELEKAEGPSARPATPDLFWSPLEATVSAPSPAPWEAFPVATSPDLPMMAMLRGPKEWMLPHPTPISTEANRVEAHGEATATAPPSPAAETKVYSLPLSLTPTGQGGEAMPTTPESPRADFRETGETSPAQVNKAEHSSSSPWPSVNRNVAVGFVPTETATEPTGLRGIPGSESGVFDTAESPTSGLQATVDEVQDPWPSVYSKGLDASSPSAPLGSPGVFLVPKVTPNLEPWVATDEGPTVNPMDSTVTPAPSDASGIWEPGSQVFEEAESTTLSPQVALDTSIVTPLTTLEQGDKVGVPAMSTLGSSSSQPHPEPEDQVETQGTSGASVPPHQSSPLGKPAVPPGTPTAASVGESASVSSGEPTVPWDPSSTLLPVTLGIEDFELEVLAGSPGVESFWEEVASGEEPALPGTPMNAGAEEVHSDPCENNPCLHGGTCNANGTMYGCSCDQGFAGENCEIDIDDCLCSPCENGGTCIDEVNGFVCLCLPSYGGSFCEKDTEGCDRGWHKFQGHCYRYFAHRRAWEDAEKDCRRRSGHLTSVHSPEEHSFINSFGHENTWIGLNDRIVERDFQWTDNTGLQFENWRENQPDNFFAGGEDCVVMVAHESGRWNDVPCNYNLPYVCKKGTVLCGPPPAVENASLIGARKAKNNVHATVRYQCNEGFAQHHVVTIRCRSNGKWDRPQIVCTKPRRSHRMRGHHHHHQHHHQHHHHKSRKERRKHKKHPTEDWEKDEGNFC
# Chain of C3b (Homo sapiens), P01024 (P01024 23-667): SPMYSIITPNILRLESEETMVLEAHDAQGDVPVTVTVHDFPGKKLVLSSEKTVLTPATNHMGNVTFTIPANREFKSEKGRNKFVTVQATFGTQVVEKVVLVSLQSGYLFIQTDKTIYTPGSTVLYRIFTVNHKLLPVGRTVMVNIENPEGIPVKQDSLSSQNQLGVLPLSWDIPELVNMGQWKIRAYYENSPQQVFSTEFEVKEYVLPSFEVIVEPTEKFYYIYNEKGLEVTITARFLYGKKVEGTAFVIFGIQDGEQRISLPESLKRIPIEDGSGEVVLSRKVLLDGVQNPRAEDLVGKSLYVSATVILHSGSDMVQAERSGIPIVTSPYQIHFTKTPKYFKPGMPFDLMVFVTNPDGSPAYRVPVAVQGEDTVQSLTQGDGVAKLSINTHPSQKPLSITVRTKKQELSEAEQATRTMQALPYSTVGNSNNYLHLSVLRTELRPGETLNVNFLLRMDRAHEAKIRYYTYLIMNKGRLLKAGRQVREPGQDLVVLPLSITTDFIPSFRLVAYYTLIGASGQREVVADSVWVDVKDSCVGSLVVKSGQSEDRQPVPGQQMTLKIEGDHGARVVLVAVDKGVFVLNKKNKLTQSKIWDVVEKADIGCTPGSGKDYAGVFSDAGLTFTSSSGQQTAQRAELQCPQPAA
# Chain of 6RG (Lolium perenne), B9U140 (B9U140 entry or part of it): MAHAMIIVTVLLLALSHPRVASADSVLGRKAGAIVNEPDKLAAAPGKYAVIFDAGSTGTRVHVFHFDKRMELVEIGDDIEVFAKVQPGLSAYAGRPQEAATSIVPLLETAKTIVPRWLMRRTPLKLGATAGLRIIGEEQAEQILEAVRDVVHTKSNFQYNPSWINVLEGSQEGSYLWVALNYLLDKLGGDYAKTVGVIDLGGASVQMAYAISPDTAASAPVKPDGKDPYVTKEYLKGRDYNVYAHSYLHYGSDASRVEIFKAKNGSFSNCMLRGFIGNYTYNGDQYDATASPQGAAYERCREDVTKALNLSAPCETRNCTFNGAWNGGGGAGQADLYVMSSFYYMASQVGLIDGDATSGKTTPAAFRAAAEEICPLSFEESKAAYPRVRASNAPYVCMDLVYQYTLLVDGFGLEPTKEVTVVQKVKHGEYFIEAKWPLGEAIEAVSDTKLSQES
substance,measurement,setting,value
CHT (Homo sapiens),glycan array binding signal (z-score),[1],-0.115
"Regenerating Gene IV (Homo sapiens), Q9BYZ8",glycan array binding signal (z-score),[2],0.244
"Siglec-8 (Homo sapiens), Q9NYZ4",glycan array binding signal (z-score),[2],-0.099
same,glycan array binding signal (z-score),Gal(b1-6)Gal,-0.178
same,glycan array binding signal (z-score),Gal(b1-6)Gal; mutation: R125K,-0.117
same,glycan array binding signal (z-score),Gal3S(b1-3)GalNAc,0.076
"CHI3L1 (Homo sapiens), P36222",glycan array binding signal (z-score),Gal(b1-4)GlcNAc,-0.122
same,glycan array binding signal (z-score),Gal3S(b1-4)GlcNAc6S,-0.093
same,glycan array binding signal (z-score),Gal3S(b1-4)GlcNAc,0.706
"Neurocan (Homo sapiens), O14594",glycan array binding signal (z-score),Gal(b1-4)Glc,-0.551
MpAFP RI GFP (Marinomonas primoryensis),glycan array binding signal (z-score),Gal(b1-6)Gal,-0.336
same,glycan array binding signal (z-score),Gal3S(b1-3)GlcNAc,-0.429
Avaren (Actinomycete K97),glycan array binding signal (z-score),Gal3S(b1-3)GalNAc,-0.121
"C3b (Homo sapiens), P01024",glycan array binding signal (z-score),Gal3S(b1-3)GlcNAc,1.05
"SRLC (Mus musculus), Q8VIF6",glycan array binding signal (z-score),[3],-0.081
"6RG (Lolium perenne), B9U140",glycan array binding signal (z-score),Gal3S(b1-4)GlcNAc6S,0.775
